Only some compounds are listed: those with a hit (about 7.4% of all), similar ones and a draw of the others.
ELG1 genotoxic = induces genotoxicity in HEK293T cells with luciferase-tagged ELG1; HEK293T ELG1-luciferase reporter, luminescence, 16 h; Potency, µM (highest dose often 46 µM), without a hit: top-dose activity change, positive = activation, hits mostly activators; actives 1.3% (n = 330,000); AID 504466; also: % of control where 0% means no effect; nearly all actives have a fitted effect of over 60% in size
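Quantitative HTS format in 1536-well plates. HEK293T ELG1-luciferase reporter cells receive test compound and are incubated 16 hr at 37 °C, 5% CO2; ONE-Glo added, 30 min room temperature, then luminescence read.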
FLuc modulator = firefly luciferase modulation, counter-screen for miR-21 project | P08659 | purified FLuc, Km substrates, luminescence inhibition | Potency, µM (series often up to 57.5 µM), inactives show at the top dose activity change, negative = inhibition, usual class: inhibitors | actives 6.9% (n = 360,000) | AID 588342;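 also: plate controls were vehicle for no effect and reference inhibitor for full effect; nearly all actives have a fitted effect of over 55% in size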
Target sequence (P08659 whole entry, looked up): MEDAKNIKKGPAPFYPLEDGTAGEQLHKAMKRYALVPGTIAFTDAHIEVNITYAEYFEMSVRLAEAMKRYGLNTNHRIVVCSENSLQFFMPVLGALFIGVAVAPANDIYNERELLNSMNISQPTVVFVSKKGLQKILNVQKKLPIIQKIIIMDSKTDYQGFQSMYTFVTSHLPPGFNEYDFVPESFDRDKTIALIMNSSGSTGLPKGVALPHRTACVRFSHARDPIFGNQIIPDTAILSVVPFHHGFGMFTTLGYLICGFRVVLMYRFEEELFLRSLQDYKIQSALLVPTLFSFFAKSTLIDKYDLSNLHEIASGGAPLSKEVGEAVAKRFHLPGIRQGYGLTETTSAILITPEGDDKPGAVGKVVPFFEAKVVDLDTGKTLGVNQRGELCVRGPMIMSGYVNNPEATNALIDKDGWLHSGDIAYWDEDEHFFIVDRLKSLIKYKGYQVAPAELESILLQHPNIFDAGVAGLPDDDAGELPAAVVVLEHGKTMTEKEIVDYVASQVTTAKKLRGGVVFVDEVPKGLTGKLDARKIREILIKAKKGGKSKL
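Purified P. pyralis luciferase, 10 nM final, with Km-level 10 uM D-luciferin and 10 uM ATP in 50 mM Tris acetate pH 7.5, 10 mM Mg acetate, 0.01% Tween-20, 0.05% BSA; 6-point qHTS titration about 60 µM downward; luminescence read.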
SMN2 splice up = enhancers of SMN2 splice variant expression; HEK293 SMN2-luciferase splicing reporter, luminescence, 30-36 h; Potency, µM (highest dose often 46.1 µM), for inactives: at the top dose activity change, positive = activation, actives largely listed as activators; actives 2.8% (n = 210,000); AID 1458; also: % of control where 0% means no effect; nearly all actives have a fitted effect of over 55% in size
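HEK293 cells carry an SMN2 […]–luciferase reporter in which exon 7 inclusion puts luciferase in frame. Cells were plated 10-12 h before compound addition, then incubated 30-36 h at 37C. ONE-Glo luminescence was read; sodium butyrate at 4.5 mM final served as control.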
Rab9 promoter act = activators of Rab9 promoter; Huh7 Rab9 promoter-luciferase reporter, luminescence, 24 h; Potency, µM (top dose mostly 9.22 µM), inactives show top-dose activation, negative = inhibition, usual class: activators; actives 2.8% (n = 320,000); AID 485297; also: % of control where 0% means no effect; nearly all actives have a fitted effect of over 60% in size
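Cells were plated at 1500 per well in reduced-serum medium with 10% FBS and left 2 h. Compound in DMSO was then added for 24 h at 37 °C. Reporter signal was read by luminescence after 10 min with luciferase detection reagent.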
NPC1 prom act = activators of NPC1 promoter; AID 485313; Potency, µM (top dose mostly 9.22 µM), inactives show top-dose activation, actives largely listed as activators; Huh7 NPC1 promoter luciferase reporter, 24 h; actives 2.4% (n = 320,000); also: % of control where 0% means no effect; nearly all actives have a fitted effect of over 60% in size
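Luminescence from an NPC1 promoter-driven luciferase reporter in stably transfected Huh7 cells was measured after 24 h compound treatment at 37 °C, followed by 10 min ambient incubation with luciferase detection reagent.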
* = called active by the depositor; [ ] = dose if it differs, or a comment. Calls follow the shape of the dose curve; as a rule, active = well fitted curve in the direction sought with a large enough effect; inconclusive = small, poorly fitted or top-dose-only effect, or another doubt; inactive = no such curve, though single readings can be large; an effect the other way counts as inactive or inconclusive. Potency is read from the fitted curve at half-maximal effect.

`CC(C)c1ccc(/C=N/NC(=O)c2ccc(-n3cnnn3)cc2)cc1` gave ELG1 genotoxic -6%, FLuc modulator 5.4µM*, Rab9 promoter act -1% and NPC1 prom act -1%.
Screening COc1ccc(NC(=O)CSc2oc(-c3ccco3)nc2S(=O)(=O)c2ccc(Br)cc2)c(OC)c1 returned FLuc modulator -5% and SMN2 splice up -5%.
For COc1ccc2cc(C(=O)N/N=C/c3cc(OC)c(OC)c(OC)c3)[nH]c2c1 the results were ELG1 genotoxic -6%, FLuc modulator 6.7µM*, Rab9 promoter act -2% and NPC1 prom act 1%.
Screening COc1ccc(Cn2c(=O)c3cccnc3n(Cc3cccc(F)c3)c2=O)cc1 returned FLuc modulator -19% and SMN2 splice up -10%.
For COc1ccc(NC(=O)N2CCc3ccccc3C2)cc1OC the results were ELG1 genotoxic inconclusive, FLuc modulator inconclusive, Rab9 promoter act 17% and NPC1 prom act 4%.
Screening COc1ccc(C(=O)N/N=C/c2ccc3cccc(O)c3n2)cc1 returned ELG1 genotoxic -5%, FLuc modulator inconclusive, Rab9 promoter act -7% and NPC1 prom act -6%.
Screening O=c1cc(CSc2nc3ccccc3c(=O)[nH]2)c2ccc(O)cc2o1 returned ELG1 genotoxic -10%, FLuc modulator inconclusive, SMN2 splice up 6%, Rab9 promoter act -2% and NPC1 prom act -3%.
Screening COc1ccc(/C(C)=N/NS(=O)(=O)c2ccccc2)c(OC)c1 returned ELG1 genotoxic -6%, FLuc modulator -4%, SMN2 splice up -3%, Rab9 promoter act -3% and NPC1 prom act -3%.
For O=C(Nc1ccc(Cl)cc1)OCc1ccccn1 the results were ELG1 genotoxic 18%, FLuc modulator 12µM*, SMN2 splice up 13µM*, Rab9 promoter act 2.2µM* and NPC1 prom act 2.5µM*.
For O=C(C1CCOCC1)N1CCCC(N2CCN(c3cccc(C(F)(F)F)c3)CC2)C1 (stereo not drawn) the results were ELG1 genotoxic 0%, FLuc modulator -2%, Rab9 promoter act 0% and NPC1 prom act -2%.
Screening O=C(/C=C/c1ccc(Cl)cc1)Nc1nccs1 returned ELG1 genotoxic inconclusive, FLuc modulator 1.3µM*, SMN2 splice up 4µM*, Rab9 promoter act 0.32µM* and NPC1 prom act 0.63µM*.
FC(F)(F)c1ccccc1-c1nc(-c2ccncc2)no1 was read as ELG1 genotoxic 6%, FLuc modulator inconclusive, Rab9 promoter act 7% and NPC1 prom act 1%.
Screening CCOc1ccc(NC(=O)c2ccccc2OCC(=O)c2ccc(C)cc2)cc1 returned ELG1 genotoxic 18%, FLuc modulator 5.4µM*, SMN2 splice up 14%, Rab9 promoter act 5% and NPC1 prom act 2%.
Screening C=C(C)CSc1nc(N)c(C#N)c(-c2ccc(C)cc2)c1C#N returned FLuc modulator 15µM* and SMN2 splice up 2%.
For CC(c1ccco1)N(C(=O)COc1ccc(Cl)cc1)c1ccccn1 (stereo not drawn) the results were ELG1 genotoxic 8.9µM*, FLuc modulator 21µM*, SMN2 splice up inconclusive, Rab9 promoter act 24% and NPC1 prom act 12%.
`C(=N\Nc1nncc2ccccc12)/c1ccccc1` gave ELG1 genotoxic inconclusive, FLuc modulator 0.54µM*, Rab9 promoter act 1.4µM* and NPC1 prom act 1.1µM*.
Screening O=C(N/N=C/c1ccc2ccccc2c1)c1ccc(COc2ccc3c(c2)CCC3)o1 returned ELG1 genotoxic inconclusive, FLuc modulator 2.7µM*, SMN2 splice up inconclusive, Rab9 promoter act inconclusive and NPC1 prom act inconclusive.
Screening Nc1nc(Nc2ccccc2)nc(C(F)(F)F)n1 returned ELG1 genotoxic 11%, FLuc modulator -28%, Rab9 promoter act 21% and NPC1 prom act 0%.
Cc1c(NC(=O)c2ccc(Cl)nc2)cccc1-c1nc2cccnc2s1 was read as ELG1 genotoxic -10%, FLuc modulator 13µM*, Rab9 promoter act -3% and NPC1 prom act 3%.
For Cc1ccc2nc(Nc3nc(CSc4nnc(C)s4)cc(=O)[nH]3)nc(C)c2c1 the results were ELG1 genotoxic 5%, FLuc modulator 9.5µM*, Rab9 promoter act -3% and NPC1 prom act -2%.
For Cc1ccc2c(c1)sc(=NC(=O)C1CC1)n2C the results were ELG1 genotoxic inconclusive, FLuc modulator 8.5µM*, Rab9 promoter act 3.5µM* and NPC1 prom act 2.5µM*.
`C[C@@H]1CC=C[C@H]2[C@H]1C(=O)N(Cc1ccccc1)[C@H]2c1ccc(-c2ccc(F)cc2)cc1F` gave ELG1 genotoxic -5%, FLuc modulator 3%, Rab9 promoter act -7% and NPC1 prom act -9%.
O=C(c1ccc2c(c1)OCO2)n1nnc2ccccc21 was read as ELG1 genotoxic -1%, FLuc modulator 6.7µM*, SMN2 splice up -8%, Rab9 promoter act 1% and NPC1 prom act -3%.
COCCn1c(C)cc(C(=O)COC(=O)c2ccccc2Br)c1C was read as ELG1 genotoxic 0.21µM*, FLuc modulator 0.095µM*, Rab9 promoter act -11% and NPC1 prom act -7%.
For COc1cccc(C(=O)COc2ccc(NC(=O)c3ccccc3)cc2)c1 the results were ELG1 genotoxic -1%, FLuc modulator 3.4µM*, Rab9 promoter act -1% and NPC1 prom act 1%.
Cn1c(=O)c2c(ncn2CC(=O)OCCCC(=O)c2ccc(Br)cc2)n(C)c1=O was read as ELG1 genotoxic -1%.
`Cc1cc(=O)[nH]c(SCC(=O)Nc2ncc(S(=O)(=O)c3ccc([N+](=O)[O-])cc3)s2)n1` gave ELG1 genotoxic 0%, FLuc modulator inconclusive, Rab9 promoter act -3% and NPC1 prom act -1%.
`COc1cc(CNc2ccc3c(c2)ncn3C(C)C)cc(OC)c1OC` gave FLuc modulator 3% and SMN2 splice up -10%.
Screening Cc1ccnc(N2CCCC(C(=O)Nc3ccc(C)c(C)c3)C2)n1 (stereo not drawn) returned ELG1 genotoxic -18%, FLuc modulator 1%, Rab9 promoter act -1% and NPC1 prom act 3%.
Screening Cc1ccc(Nc2nc(N)nc(CSCCO)n2)cc1 returned ELG1 genotoxic inconclusive, FLuc modulator 24µM*, SMN2 splice up inconclusive, Rab9 promoter act 2µM* and NPC1 prom act inconclusive.
CCOc1ccc(NC(=O)CCC(=O)Oc2ccc(C)cc2)cc1 was read as ELG1 genotoxic 2%, FLuc modulator 2%, Rab9 promoter act 2% and NPC1 prom act -2%.
COC(=O)N/N=C\c1cccc(OC(=O)c2cccs2)c1 was read as ELG1 genotoxic 7%, FLuc modulator -15%, SMN2 splice up 6%, Rab9 promoter act -4% and NPC1 prom act -2%.
For CCCCN(C)C(=O)c1cc2cc3cc(OC)ccc3nc2o1 the results were ELG1 genotoxic -2%, FLuc modulator 13µM*, SMN2 splice up inconclusive, Rab9 promoter act 3.5µM* and NPC1 prom act inconclusive.
